# Many of the other results were omitted from the sample, so the strongest signals are more common in it than they were.
# B1: PX9961M-bvu-482-23-482 (Bacteroides vulgatus) (protein)
# chain: WLDLAPSTQVDTETSINVLSDIEFTLNGIYSTMQSSDAYSGRLVYYGDVTGDDMQAVSSTKRTGNYYRFNFTKDNGPSSHWSYLYSIIQNCNLILMNVDKLSIDEDETEYKNDLKGQALAIRGMALFDLTRIFGYPYLKDNGASLGVPIVKELSTIDSKPARNTVAECYTEIISDLKNSTELLSGDFNKGKVNRWAAMTLLSRVYLYKGEYNEALTMAENAIKGAEKEGYALWTNEEYPTAWGNDASASNPGEILFEIVNLTTDSPGKESMGYLNSYNGYDDMCITCSFYQLLKKDPKDVRLKILSFDKKYYAYVNKYQPQQGENITDANIPLIRLSEAYLNAAEAAVQTGDNAKAVKYLNSIVQRANPENSVEGKTLTLENVLDERRKELVAEGHRMYDVIRNGMTVKRIDVKDSDINKTKHNTAYMEYDWNFHKILLPIPKKEMDANPNMKQNPGYVD
# Columns and labels:
# Experiment in all cases: glycan array binding signal (z-score within array); higher = stronger binding
# Conditions in all cases: glycan notation: IUPAC condensed, linker removed
# [1] = biological target: Fuc(a1-2)Gal(b1-3)GlcNAc(b1-2)Man(a1-3)[Fuc(a1-2)Gal(b1-3)GlcNAc(b1-2)Man(a1-6)]Man(b1-4)GlcNAc(b1-4)GlcNAc
# Procedure, shortened: (§1)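 Columns mapping to the same glycan were averaged after glycan names were converted to IUPAC-condensed notation. The data come from 3228 arrays in the Consortium for Functional Glycomics database, limited to those with an available protein sequence. Binding is reported as a within-array Z-score averaged across arrays of one protein sequence and across linkers.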
# [2] = biological target: Fuc(a1-2)Gal(b1-3)GlcNAc(b1-3)GalNAc
# Procedure, shortened: as §1
# [3] = biological target: Fuc(a1-2)Gal(b1-3)[Fuc(a1-4)]GlcNAc
# Procedure, shortened: as §1
# [4] = biological target: Fuc(a1-2)Gal(b1-3)[Fuc(a1-4)]GlcNAc(b1-3)[Gal(b1-4)GlcNAc(b1-6)]Gal(b1-4)Glc
# Procedure, shortened: as §1
# [5] = biological target: Fuc(a1-2)Gal(b1-4)GlcNAc(b1-2)[Fuc(a1-2)Gal(b1-4)GlcNAc(b1-4)]Man(a1-3)[Fuc(a1-2)Gal(b1-4)GlcNAc(b1-2)Man(a1-6)]Man(b1-4)GlcNAc(b1-4)GlcNAc
# Procedure, shortened: as §1
# [6] = biological target: Fuc(a1-2)Gal(b1-4)GlcNAc(b1-3)Gal(b1-4)GlcNAc
# Procedure, shortened: as §1
# [7] = biological target: Fuc(a1-2)Gal6S(b1-4)Glc6S
# Procedure, shortened: as §1
# [8] = biological target: Fuc(a1-2)[Gal(a1-3)]Gal(b1-3)GlcNAc
# Procedure, shortened: as §1
# [9] = biological target: Fuc(a1-2)[Gal(a1-3)]Gal(b1-4)GlcNAc
# Procedure, shortened: as §1
# [10] = biological target: Fuc(a1-2)[Gal(a1-3)]Gal(b1-4)GlcNAc(b1-2)Man(a1-3)[Fuc(a1-2)[Gal(a1-3)]Gal(b1-4)GlcNAc(b1-2)Man(a1-6)]Man(b1-4)GlcNAc(b1-4)GlcNAc
# Procedure, shortened: as §1
# [11] = biological target: Fuc(a1-2)[GalNAc(a1-4)]Gal(b1-4)GlcNAc
# Procedure, shortened: as §1
# [12] = biological target: Fuc(a1-3)[Gal(b1-4)]GlcNAc(b1-2)Man(a1-3)[Fuc(a1-3)[Gal(b1-4)]GlcNAc(b1-2)Man(a1-6)]Man(b1-4)GlcNAc(b1-4)[Fuc(a1-6)]GlcNAc
# Procedure, shortened: as §1
# [13] = biological target: Fuc(a1-3)[Gal3S(b1-4)]GlcNAc6S
# Procedure, shortened: as §1
# [14] = biological target: Gal(a1-3)[Gal(a1-4)]Gal(b1-4)GlcNAc
# Procedure, shortened: as §1
# [15] = biological target: Gal(a1-4)Gal(b1-3)GlcNAc(b1-2)Man(a1-3)[Gal(a1-4)Gal(b1-3)GlcNAc(b1-2)Man(a1-6)]Man(b1-4)GlcNAc(b1-4)GlcNAc
# Procedure, shortened: as §1
# [16] = biological target: Gal(b1-3)GlcNAc(b1-2)Man(a1-3)[GlcNAc(b1-4)][Gal(b1-3)GlcNAc(b1-2)Man(a1-6)]Man(b1-4)GlcNAc(b1-4)GlcNAc
# Procedure, shortened: as §1
# [17] = biological target: Gal(b1-4)GalNAc(b1-3)[Fuc(a1-2)]Gal(b1-4)GlcNAc
# Procedure, shortened: as §1
# [18] = biological target: Gal(b1-4)GlcNAc(a1-6)Gal(b1-4)GlcNAc
# Procedure, shortened: as §1
# [19] = biological target: Gal(b1-4)GlcNAc(b1-2)Man(a1-3)Man(b1-4)GlcNAc(b1-4)GlcNAc
# Procedure, shortened: as §1
# [20] = biological target: Gal(b1-4)GlcNAc(b1-2)Man(a1-3)[Gal(b1-4)GlcNAc(b1-2)Man(a1-6)][GlcNAc(b1-4)]Man(b1-4)GlcNAc(b1-4)[Fuc(a1-6)]GlcNAc
# Procedure, shortened: as §1
# [21] = biological target: Gal(b1-4)GlcNAc(b1-2)[Gal(b1-4)GlcNAc(b1-6)]Man(a1-6)[GlcNAc(b1-4)][Gal(b1-4)GlcNAc(b1-2)Man(a1-3)]Man(b1-4)GlcNAc(b1-4)GlcNAc
# Procedure, shortened: as §1
# [22] = biological target: Gal(b1-4)GlcNAc(b1-2)[Gal(b1-4)GlcNAc(b1-6)]Man(a1-6)[GlcNAc(b1-4)][Gal(b1-4)GlcNAc(b1-2)[Gal(b1-4)GlcNAc(b1-4)]Man(a1-3)]Man(b1-4)GlcNAc(b1-4)[Fuc(a1-6)]GlcNAc
# Procedure, shortened: as §1
# [23] = biological target: Gal(b1-4)GlcNAc(b1-3)Gal(b1-3)GalNAc
# Procedure, shortened: as §1
# [24] = biological target: Gal(b1-4)GlcNAc(b1-3)Gal(b1-4)GlcNAc(b1-3)Gal(b1-4)GlcNAc
# Procedure, shortened: as §1
# [25] = biological target: Gal(b1-4)GlcNAc(b1-3)Gal(b1-4)GlcNAc(b1-3)Gal(b1-4)GlcNAc(b1-2)Man(a1-3)[Gal(b1-4)GlcNAc(b1-3)Gal(b1-4)GlcNAc(b1-3)Gal(b1-4)GlcNAc(b1-2)Man(a1-6)]Man(b1-4)GlcNAc(b1-4)GlcNAc
# Procedure, shortened: as §1
# [26] = biological target: Gal(b1-4)GlcNAc(b1-3)Gal(b1-4)GlcNAc(b1-3)Gal(b1-4)GlcNAc(b1-3)Gal(b1-4)GlcNAc(b1-2)Man(a1-3)[Gal(b1-4)GlcNAc(b1-3)Gal(b1-4)GlcNAc(b1-3)Gal(b1-4)GlcNAc(b1-3)Gal(b1-4)GlcNAc(b1-2)Man(a1-6)]Man(b1-4)GlcNAc(b1-4)[Fuc(a1-6)]GlcNAc
# Procedure, shortened: as §1
# [27] = biological target: Gal(b1-4)GlcNAc(b1-3)Gal(b1-4)[Fuc(a1-3)]GlcNAc(b1-3)Gal(b1-4)[Fuc(a1-3)]GlcNAc
# Procedure, shortened: as §1
binder,measurement,setting,value
B1,glycan array binding signal (z-score),[1],0.321
same,glycan array binding signal (z-score),[2],-1.09
same,glycan array binding signal (z-score),[3],-0.893
same,glycan array binding signal (z-score),[4],0.057
same,glycan array binding signal (z-score),[5],1.74
same,glycan array binding signal (z-score),[6],-1.33
same,glycan array binding signal (z-score),[7],0.138
same,glycan array binding signal (z-score),[8],-0.45
same,glycan array binding signal (z-score),[9],-0.597
same,glycan array binding signal (z-score),[10],1.68
same,glycan array binding signal (z-score),[11],-0.779
same,glycan array binding signal (z-score),[12],1.97
same,glycan array binding signal (z-score),[13],-0.788
same,glycan array binding signal (z-score),[14],4.04
same,glycan array binding signal (z-score),[15],1.92
same,glycan array binding signal (z-score),[16],-0.064
same,glycan array binding signal (z-score),[17],-0.62
same,glycan array binding signal (z-score),[18],1.66
same,glycan array binding signal (z-score),[19],0.327
same,glycan array binding signal (z-score),[20],0.416
same,glycan array binding signal (z-score),[21],-0.402
same,glycan array binding signal (z-score),[22],-0.596
same,glycan array binding signal (z-score),[23],-1.18
same,glycan array binding signal (z-score),[24],-0.219
same,glycan array binding signal (z-score),[25],1.88
same,glycan array binding signal (z-score),[26],0.966
same,glycan array binding signal (z-score),[27],-0.719
